This is part of a sample that, as a whole, favours compounds with a hit. Of some 79,000 tested, about 15% had one in any assay. A number with no mark means an inactive call. The source made the active and inactive calls. No stated cut-off is given here; in the data, active means growth inhibition above about 70%; inactive means the rest.
Key:
[1] = NCI Yeast Anticancer Drug Screen. Data for the rad50 strain (AID 155);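 further: 0% = growth of vehicle-only cultures of the same strain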; settings: S. cerevisiae rad50 strain growth inhibition, active compounds read high
Outline: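 Readout: growth inhibition relative to vehicle-treated cultures. Compound exposure was carried out in a genetically defined yeast strain deficient in DNA damage repair.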

[2] = NCI Yeast Anticancer Drug Screen. Data for the mec2-1 strain (AID 157); settings: S. cerevisiae mec2-1 strain, active compounds read high
Outline: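 Readout is yeast growth inhibition, normalised to vehicle-treated controls, in the mec2-1 strain exposed to compound.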

[3] = NCI Yeast Anticancer Drug Screen. Data for the sgs1 mgt1 strain (AID 161);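 further: 0% = growth of cultures given vehicle only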; settings: S. cerevisiae sgs1 mgt1 strain, active compounds read high
Outline: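 Percent growth inhibition was derived by comparing compound-exposed mutant yeast with vehicle-exposed cultures. The strain carries alterations in DNA damage repair.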

[4] = NCI Yeast Anticancer Drug Screen. Data for the cln2 rad14 strain (AID 165);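 further: 0% = growth equal to vehicle treated cultures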; settings: S. cerevisiae cln2 rad14 strain, active compounds read high
Outline: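 Relative to vehicle controls, growth inhibition of compound-treated cln2 rad14 yeast was recorded.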

[5] = NCI Yeast Anticancer Drug Screen. Data for the bub3 strain (AID 167); settings: S. cerevisiae bub3 mutant strain, active compounds read high
Outline: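 Readout: yeast growth inhibition, expressed relative to vehicle-only wells. The test organism is a mutant strain from a panel with lesions in DNA repair or checkpoint genes.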

[6] = NCI Yeast Anticancer Drug Screen. Data for the mlh1 rad18 strain (AID 175); settings: S. cerevisiae mlh1 rad18 strain growth inhibition, active compounds read high
Outline: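 Test agents were incubated with a yeast strain of defined genotype (DNA damage repair defect). Inhibition of growth was derived by comparison with vehicle-exposed cultures.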

[7] = at 5.0 µM (retest, dose inferred, filed as 0.5)
[8] = at 50.0 µM (retest, dose inferred, filed as 5.0)

## COc1ccc(Cc2c3ccccc3cc[n+]2C)cc1Oc1ccc(Cc2c3ccccc3cc[n+]2C)cc1
[1]; [7]
  growth inhibition: 2%
[1]; [8]
  growth inhibition: 87% (active)
[1]; at 50.0 µM
  growth inhibition: 51.5%
[2]; [7]
  growth inhibition: -1%
[2]; [8]
  growth inhibition: 92% (active)
[2]; at 50.0 µM
  growth inhibition: 43.8%
[3]; [7]
  growth inhibition: 2%
[3]; [8]
  growth inhibition: 93% (active)
[3]; at 50.0 µM
  growth inhibition: 76.5% (active)
[4]; [7]
  growth inhibition: -14%
[4]; [8]
  growth inhibition: 84% (active)
[4]; at 50.0 µM
  growth inhibition: -26.7%
[5]; [7]
  growth inhibition: -2%
[5]; [8]
  growth inhibition: 96% (active)
[5]; at 50.0 µM
  growth inhibition: 40.9%
[6]; [7]
  growth inhibition: -2%
[6]; [8]
  growth inhibition: 96% (active)
[6]; at 50.0 µM
  growth inhibition: 85.9% (active)

## O=S1(=O)C=C(c2ccccc2)S(=O)(=O)C=C1c1ccccc1
[1]; [7]
  growth inhibition: -1%
[1]; [8]
  growth inhibition: 85% (active)
[1]; at 50.0 µM
  growth inhibition: 89% (active)
[2]; [7]
  growth inhibition: 3%
[2]; [8]
  growth inhibition: 76% (active)
[2]; at 50.0 µM
  growth inhibition: 89.7% (active)
[3]; [7]
  growth inhibition: 0%
[3]; [8]
  growth inhibition: 63%
[3]; at 50.0 µM
  growth inhibition: 95.2% (active)
[4]; [7]
  growth inhibition: 0%
[4]; [8]
  growth inhibition: 94% (active)
[4]; at 50.0 µM
  growth inhibition: 57.9%
[5]; [7]
  growth inhibition: -5%
[5]; [8]
  growth inhibition: 81% (active)
[5]; at 50.0 µM
  growth inhibition: 91.8% (active)
[6]; [7]
  growth inhibition: 0%
[6]; [8]
  growth inhibition: 85% (active)
[6]; at 50.0 µM
  growth inhibition: 91.2% (active)

## S=C(Nc1ccccc1)[S][Sb]([S]C(=S)Nc1ccccc1)[c]1ccccc1
[1]; [7]
  growth inhibition: -5%
[1]; [8]
  growth inhibition: 80% (active)
[1]; at 50.0 µM
  growth inhibition: 41.4%
[2]; [7]
  growth inhibition: -6%
[2]; [8]
  growth inhibition: 98% (active)
[2]; at 50.0 µM
  growth inhibition: 20%
[3]; [7]
  growth inhibition: -56%
[3]; [8]
  growth inhibition: 77% (active)
[3]; at 50.0 µM
  growth inhibition: 43.1%
[4]; [7]
  growth inhibition: -8%
[4]; [8]
  growth inhibition: 34%
[4]; at 50.0 µM
  growth inhibition: 12.1%
[5]; [7]
  growth inhibition: -11%
[5]; [8]
  growth inhibition: 25%
[5]; at 50.0 µM
  growth inhibition: 3.15%
[6]; [7]
  growth inhibition: -2%
[6]; [8]
  growth inhibition: 94% (active)
[6]; at 50.0 µM
  growth inhibition: 63.4%

## O=C1/C(=C\c2ccccc2)C(NC2CCCCC2)c2ccccc21 (stereo not given)
[1]; [7]
  growth inhibition: 73% (active)
[1]; [8]
  growth inhibition: 99% (active)
[1]; at 50.0 µM
  growth inhibition: 99.6% (active)
[2]; [7]
  growth inhibition: 43%
[2]; [8]
  growth inhibition: 99% (active)
[2]; at 50.0 µM
  growth inhibition: 99.7% (active)
[3]; [7]
  growth inhibition: 65%
[3]; [8]
  growth inhibition: 98% (active)
[3]; at 50.0 µM
  growth inhibition: 99.7% (active)
[4]; [7]
  growth inhibition: 37%
[4]; [8]
  growth inhibition: 100% (active)
[4]; at 50.0 µM
  growth inhibition: 99.5% (active)
[5]; [7]
  growth inhibition: 75% (active)
[5]; [8]
  growth inhibition: 99% (active)
[5]; at 50.0 µM
  growth inhibition: 99.5% (active)
[6]; [7]
  growth inhibition: 74% (active)
[6]; [8]
  growth inhibition: 99% (active)
[6]; at 50.0 µM
  growth inhibition: 99.5% (active)

## CC(C)N=Cc1cc(I)cc(I)c1O.CC(C)N=Cc1cc(I)cc(I)c1O.[Co]
[1]; [7]
  growth inhibition: 99% (active)
[1]; [8]
  growth inhibition: 99% (active)
[1]; at 50.0 µM
  growth inhibition: 96.8% (active)
[2]; [7]
  growth inhibition: 99% (active)
[2]; [8]
  growth inhibition: 99% (active)
[2]; at 50.0 µM
  growth inhibition: 97.6% (active)
[3]; [7]
  growth inhibition: 99% (active)
[3]; [8]
  growth inhibition: 99% (active)
[3]; at 50.0 µM
  growth inhibition: 97.2% (active)
[4]; [7]
  growth inhibition: 98% (active)
[4]; [8]
  growth inhibition: 98% (active)
[4]; at 50.0 µM
  growth inhibition: 96.1% (active)
[5]; [7]
  growth inhibition: 98% (active)
[5]; [8]
  growth inhibition: 99% (active)
[5]; at 50.0 µM
  growth inhibition: 96.5% (active)
[6]; [7]
  growth inhibition: 99% (active)
[6]; [8]
  growth inhibition: 99% (active)
[6]; at 50.0 µM
  growth inhibition: 97% (active)

## O=C(/C=C\c1ccc([N+](=O)[O-])o1)/C=C/c1ccc([N+](=O)[O-])o1
[1]; [7]
  growth inhibition: 36%
[1]; [8]
  growth inhibition: 96% (active)
[1]; at 50.0 µM
  growth inhibition: 96.8% (active)
[2]; [7]
  growth inhibition: 33%
[2]; [8]
  growth inhibition: 98% (active)
[2]; at 50.0 µM
  growth inhibition: 97.1% (active)
[3]; [7]
  growth inhibition: 52%
[3]; [8]
  growth inhibition: 98% (active)
[3]; at 50.0 µM
  growth inhibition: 95% (active)
[4]; [7]
  growth inhibition: 28%
[4]; [8]
  growth inhibition: 97% (active)
[4]; at 50.0 µM
  growth inhibition: 92.7% (active)
[5]; [7]
  growth inhibition: 38%
[5]; [8]
  growth inhibition: 97% (active)
[5]; at 50.0 µM
  growth inhibition: 94.9% (active)
[6]; [7]
  growth inhibition: 91% (active)
[6]; [8]
  growth inhibition: 96% (active)
[6]; at 50.0 µM
  growth inhibition: 98.2% (active)

## CC(C)C(OC(=O)c1ccc(NCC2=CC(=O)C=CC2=O)cc1)C(C)C
[1]; [7]
  growth inhibition: 22%
[1]; [8]
  growth inhibition: 37%
[1]; at 50.0 µM
  growth inhibition: 17%
[2]; [7]
  growth inhibition: 15%
[2]; [8]
  growth inhibition: 40%
[2]; at 50.0 µM
  growth inhibition: 11.3%
[3]; [7]
  growth inhibition: 23%
[3]; [8]
  growth inhibition: 53%
[3]; at 50.0 µM
  growth inhibition: 73% (active)
[4]; [7]
  growth inhibition: 21%
[4]; [8]
  growth inhibition: 32%
[4]; at 50.0 µM
  growth inhibition: 73.8% (active)
[5]; [7]
  growth inhibition: 27%
[5]; [8]
  growth inhibition: 61%
[5]; at 50.0 µM
  growth inhibition: 70.5% (active)
[6]; [7]
  growth inhibition: 17%
[6]; [8]
  growth inhibition: 44%
[6]; at 50.0 µM
  growth inhibition: -10.4%

## COc1ccc(C2=C(Cl)C(=O)N(c3ccc(O)cc3)C(=O)C2(Cl)Cl)cc1
[1]; [7]
  growth inhibition: 18%
[1]; [8]
  growth inhibition: 99% (active)
[1]; at 50.0 µM
  growth inhibition: 57.7%
[2]; [7]
  growth inhibition: 13%
[2]; [8]
  growth inhibition: 99% (active)
[2]; at 50.0 µM
  growth inhibition: 59.7%
[3]; [7]
  growth inhibition: 31%
[3]; [8]
  growth inhibition: 99% (active)
[3]; at 50.0 µM
  growth inhibition: 57.2%
[4]; [7]
  growth inhibition: 4%
[4]; [8]
  growth inhibition: 98% (active)
[4]; at 50.0 µM
  growth inhibition: 58%
[5]; [7]
  growth inhibition: 3%
[5]; [8]
  growth inhibition: 99% (active)
[5]; at 50.0 µM
  growth inhibition: 47.9%
[6]; [7]
  growth inhibition: 15%
[6]; [8]
  growth inhibition: 98% (active)
[6]; at 50.0 µM
  growth inhibition: 58.2%

## Cc1nn(C(=S)S)c(C)c1N=Nc1ccc(Br)cc1
[1]; [7]
  growth inhibition: 14%
[1]; [8]
  growth inhibition: 97% (active)
[1]; at 50.0 µM
  growth inhibition: 99.4% (active)
[2]; [7]
  growth inhibition: 0%
[2]; [8]
  growth inhibition: 99% (active)
[2]; at 50.0 µM
  growth inhibition: 99.6% (active)
[3]; [7]
  growth inhibition: 8%
[3]; [8]
  growth inhibition: 99% (active)
[3]; at 50.0 µM
  growth inhibition: 99.2% (active)
[4]; [7]
  growth inhibition: -7%
[4]; [8]
  growth inhibition: 98% (active)
[4]; at 50.0 µM
  growth inhibition: 99.4% (active)
[5]; [7]
  growth inhibition: -2%
[5]; [8]
  growth inhibition: 98% (active)
[5]; at 50.0 µM
  growth inhibition: 82.2% (active)
[6]; [7]
  growth inhibition: 0%
[6]; [8]
  growth inhibition: 99% (active)
[6]; at 50.0 µM
  growth inhibition: 99.2% (active)

## CCCNCCCC(C)Nc1cc(OC)cc2c(C)ccnc12 (stereo not given)
[1]; [7]
  growth inhibition: 17%
[1]; [8]
  growth inhibition: 73% (active)
[1]; at 50.0 µM
  growth inhibition: 66.4%
[2]; [7]
  growth inhibition: 8%
[2]; [8]
  growth inhibition: 48%
[2]; at 50.0 µM
  growth inhibition: 55.2%
[3]; [7]
  growth inhibition: 20%
[3]; [8]
  growth inhibition: 78% (active)
[3]; at 50.0 µM
  growth inhibition: 41.9%
[4]; [7]
  growth inhibition: 2%
[4]; [8]
  growth inhibition: 46%
[4]; at 50.0 µM
  growth inhibition: 27.1%
[5]; [7]
  growth inhibition: -6%
[5]; [8]
  growth inhibition: 80% (active)
[5]; at 50.0 µM
  growth inhibition: 53.7%
[6]; [7]
  growth inhibition: 11%
[6]; [8]
  growth inhibition: 86% (active)
[6]; at 50.0 µM
  growth inhibition: 59.2%
